Non-standard residues stand in square brackets, D forms with d. Residues, ends and D or L forms follow the SMILES beside them. *: point of attachment. Sta = CC(C)C[C@H](N)[C@@H](O)CC(=O)O; Isovaleryl = CC(C)CC(=O)*
Test: qHTS profiling of the MIPE4 collection as inhibitors of Plasmodium falciparum (3D7) proliferation (AID 743344);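 note: scaled between DMSO vehicle wells and 0.29 µM artemisinin as full inhibition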
Conditions: P. falciparum 3D7 in erythrocytes, SYBR Green DNA fluorescence, 72 h; at 28.5 µM unless noted
In short: (§1)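 Parasite DNA was quantified by SYBR Green I fluorescence (ex 485, em 535 nm) after overnight lysis in saponin/Triton buffer at room temperature. Cultures at 0.3% parasitemia and 2.5% hematocrit were first exposed to compound for 72 h at 37 C; signals were normalised to artemisinin (0.29 uM) and vehicle wells.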
With `CCN(CC)CCOc1ccc(Cc2ccccc2)cc1` the parasite growth, % of DMSO control was 58.8%. `Cc1cc(Cl)ccc1OCCCC(=O)NO` showed a parasite growth, % of DMSO control of 34.3%.

Test: qHTS profiling of the MIPE4 collection as inhibitors of Plasmodium falciparum (DD2) proliferation (AID 743345)
Conditions: P. falciparum Dd2 in erythrocytes, SYBR Green DNA, 72 h; at 28.5 µM unless noted
In short: as §1
`CCN(CC)CCOc1ccc(Nc2ncc3cc(-c4c(Cl)cccc4Cl)c(=O)n(C)c3n2)cc1` gave a parasite growth remaining, % of DMSO control (lower = more inhibition) of 8.57%. `O=C(NOCC1CC1)c1ccc(F)c(F)c1Nc1ccc(I)cc1Cl` gave a parasite growth remaining, % of DMSO control (lower = more inhibition) of 91.6%. `C[C@]12CCC(=O)C=C1CC[C@@H]1[C@H]2[C@@H](O)C[C@@]2(C)[C@H]1CC[C@]2(O)C(=O)CO` gave a parasite growth remaining, % of DMSO control (lower = more inhibition) of 93.1%. For `Cc1cc(C2CCCCC2)n(O)c(=O)c1`, the parasite growth remaining, % of DMSO control (lower = more inhibition) was 7.36%. Compound `c1cnc2cc3c(cc2n1)C1CNCC3C1` has a parasite growth remaining, % of DMSO control (lower = more inhibition) of 96.8%. For `CC(C)(S)[C@@H](N)C(=O)O`, the parasite growth remaining, % of DMSO control (lower = more inhibition) was 127%. In the case of `C[C@H](Cn1cnc2c(N)ncnc21)OCP(=O)(O)O`, the parasite growth remaining, % of DMSO control (lower = more inhibition) is reported as 112%. With `CCCCCCCCOc1ccccc1C(=O)Nc1ccc(C(=O)OCC[N+](C)(CC)CC)cc1` the parasite growth remaining, % of DMSO control (lower = more inhibition) was 5.8%. Compound `CC(C)[N+]1(C)[C@@H]2CC[C@H]1CC(OC(=O)C(CO)c1ccccc1)C2` (some centres undefined) has a parasite growth remaining, % of DMSO control (lower = more inhibition) of 89.9%. In the case of `CCCCCCCCCCCCCCCCCCCCCCO`, the parasite growth remaining, % of DMSO control (lower = more inhibition) is reported as 124%. Compound `CC(C)c1ccc2oc3nc(N)c(C(=O)O)cc3c(=O)c2c1` has a parasite growth remaining, % of DMSO control (lower = more inhibition) of 91.1%. With `N=C(N)c1ccc2cc(OC(=O)c3ccc(N=C(N)N)cc3)ccc2c1` the parasite growth remaining, % of DMSO control (lower = more inhibition) was 9.8%. For `CN(C)C(=O)[C@H](O)[C@H](Cc1ccccc1)NC(=O)c1cc2cc(Cl)ccc2[nH]1`, the parasite growth remaining, % of DMSO control (lower = more inhibition) was 54.1%. With `Cc1nc(Nc2ncc(C(=O)Nc3c(C)cccc3Cl)s2)cc(N2CCN(CCO)CC2)n1` the parasite growth remaining, % of DMSO control (lower = more inhibition) was 65.3%. In the case of `Cc1c(C(=O)NN2CCCCC2)nn(-c2ccc(Cl)cc2Cl)c1-c1ccc(Cl)cc1`, the parasite growth remaining, % of DMSO control (lower = more inhibition) is reported as 8.4%. `CNC[C@@H](O)[C@@H](O)[C@H](O)[C@H](O)CO` gave a parasite growth remaining, % of DMSO control (lower = more inhibition) of 123%. With `O=C(CS(=O)Cc1ccco1)NCC=CCOc1cc(CN2CCCCC2)ccn1` (centres undefined) the parasite growth remaining, % of DMSO control (lower = more inhibition) was 95.7%. For `COCCCN1CCC(NC(=O)c2cc(Cl)c(N)c3c2OCC3)CC1`, the parasite growth remaining, % of DMSO control (lower = more inhibition) was 51.1%. Compound `Cc1cc2cc3c(C)cc(=O)oc3c(C)c2o1` has a parasite growth remaining, % of DMSO control (lower = more inhibition) of 95.8%. `O=C(O)CCNC(=O)c1ccc(N=Nc2ccc(O)c(C(=O)O)c2)cc1` gave a parasite growth remaining, % of DMSO control (lower = more inhibition) of 108%. `CN(C)[C@@H](CCOc1cccc2ccccc12)c1ccccc1` gave a parasite growth remaining, % of DMSO control (lower = more inhibition) of 14.4%. `N=C(N=C(N)N)N1CCOCC1` gave a parasite growth remaining, % of DMSO control (lower = more inhibition) of 96.2%. For `NC(=O)Cc1cccc(C(=O)c2ccccc2)c1N`, the parasite growth remaining, % of DMSO control (lower = more inhibition) was 98.5%. Compound `CCCOc1ccc2nc(NC(=O)OC)[nH]c2c1` has a parasite growth remaining, % of DMSO control (lower = more inhibition) of 92%. In the case of `Nc1ncn([C@H]2C[C@H](O)[C@@H](CO)O2)c(=O)n1`, the parasite growth remaining, % of DMSO control (lower = more inhibition) is reported as 99.3%. For `Cc1cccc(CN2CCN(C(c3ccccc3)c3ccc(Cl)cc3)CC2)c1` (centres undefined), the parasite growth remaining, % of DMSO control (lower = more inhibition) was 7.56%. Work on `CC(C)Oc1ccc2c(=O)c(-c3ccccc3)coc2c1` yielded a parasite growth remaining, % of DMSO control (lower = more inhibition) of 89.9%. With `CC(C)CC(=O)N[C@H](C(=O)N[C@H](C(=O)N[C@@H](CC(C)C)[C@@H](O)CC(=O)N[C@@H](C)C(=O)N[C@@H](CC(C)C)[C@@H](O)CC(=O)O)C(C)C)C(C)C` (Isovaleryl-VV[Sta]A[Sta]-OH) the parasite growth remaining, % of DMSO control (lower = more inhibition) was 99.1%. `Clc1ccc(C(Cn2ccnc2)OCc2ccc(Sc3ccccc3)cc2)c(Cl)c1` (centres undefined) gave a parasite growth remaining, % of DMSO control (lower = more inhibition) of 6.46%. For `COc1cc(C(C)=O)ccc1OCCCN1CCC(c2noc3cc(F)ccc23)CC1`, the parasite growth remaining, % of DMSO control (lower = more inhibition) was 54.6%. Work on `Clc1ccc2c(N3CCN(CCCN4CCN(c5ccnc6cc(Cl)ccc56)CC4)CC3)ccnc2c1` yielded a parasite growth remaining, % of DMSO control (lower = more inhibition) of 9.96% [at 9.64 µM]. Work on `COc1cc2c(N3CCN(C(=O)Nc4ccc(OC(C)C)cc4)CC3)ncnc2cc1OCCCN1CCCCC1` yielded a parasite growth remaining, % of DMSO control (lower = more inhibition) of 8.31%. In the case of `CN1CCC(=C2c3ccccc3CCc3sccc32)CC1`, the parasite growth remaining, % of DMSO control (lower = more inhibition) is reported as 50.7%. Work on `Clc1ccc(C(Cn2ccnc2)OCc2c(Cl)cccc2Cl)c(Cl)c1` (centres undefined) yielded a parasite growth remaining, % of DMSO control (lower = more inhibition) of 9.61%. In the case of `CC1=C(C(=O)O)N2C(=O)[C@@H](NC(=O)[C@H](N)C3=CCC=CC3)[C@H]2SC1`, the parasite growth remaining, % of DMSO control (lower = more inhibition) is reported as 87.3%. Compound `CCN(CC)CCOc1ccc(Cc2ccccc2)cc1` has a parasite growth remaining, % of DMSO control (lower = more inhibition) of 74.1%. `Cc1cc(Cl)ccc1OCCCC(=O)NO` gave a parasite growth remaining, % of DMSO control (lower = more inhibition) of 72.9%.

Source: PubChem BioAssay (NCATS)
